Measurements taken from PubChem BioAssay (NCI).
This is part of a sample that, as a whole, favours compounds with a hit. Of some 83,000 tested, about 20% had one in any assay.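 Plates (96-well) were seeded with cells, treated with compound at one concentration, and incubated for 48 hours before percent growth was determined.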 Unmarked numbers belong to inactive results. Active and inactive are the calls of the source. The calls were made as follows: active = growth percent below 10; inactive = the rest.

Experiments:
Assay in all cases: NCI-60 one-dose screen, 48 h (100 = growth as untreated, 0 = no growth, -100 = all killed)
Details in all cases: 10 µM unless noted
[1] = tested on: NCI-H23 lung
[2] = tested on: NCI-H226 lung
[3] = tested on: NCI-H322M lung
[4] = tested on: HOP-62 NSCLC
[5] = tested on: NCI-H460 lung
[6] = tested on: HOP-92 NSCLC
[7] = tested on: NCI-H522 lung
[8] = tested on: A549/ATCC NSCLC
[9] = tested on: 786-0 renal
[10] = tested on: COLO 205 colon
[11] = tested on: DU-145 prostate
[12] = tested on: K-562 leukemia
[13] = tested on: MALME-3M melanoma
[14] = tested on: MDA-MB-231 breast
[15] = tested on: RXF 393 renal
[16] = tested on: SF-268 CNS
[17] = tested on: SF-295 CNS
[18] = tested on: SF-539 CNS
[19] = tested on: UACC-257 melanoma
[20] = tested on: M14 melanoma

`COc1ccc(CCNc2nc3c(c(=O)n(Cc4ccc(Br)cc4)c(=O)n3C)n2C)cc1OC` was tested, and the growth [1] was 84.1%, the growth [2] was 86.6% and the growth [3] was 93.8%. For the same molecule, the growth [4] was 113%, the growth [5] was 96.9% and the growth [6] was 92.8%. It also gave a growth [7] of 84.2%, a growth [8] of 90% and a growth [9] of 102%. It also gave a growth [10] of 103%, a growth [11] of 107% and a growth [12] of 69.8%. The growth [13] was 87.2%, the growth [14] was 81.9% and the growth [15] was 120%. For the same molecule, the growth [16] was 92.6%, the growth [17] was 89.1% and the growth [18] was 88.5%. For the same molecule, the growth [19] was 92.4% and the growth [20] was 101%.
Molecule `O=C(COc1ccc(/C=C2\COc3ccccc3C2=O)cc1)Nc1nccs1` has a growth [1] of 79%, a growth [2] of 99% and a growth [3] of 104%. It also gave a growth [4] of 94.6%, a growth [5] of 102% and a growth [6] of 64.9%. The growth [7] was 56.5%, the growth [8] was 98.3% and the growth [9] was 89.3%. The growth [10] was 127%, the growth [11] was 107% and the growth [12] was -8.33% (active). It also gave a growth [13] of 88.5%, a growth [14] of 95.9% and a growth [15] of 96.4%. For the same molecule, the growth [16] was 92.8%, the growth [17] was 112% and the growth [18] was 85.9%. For the same molecule, the growth [19] was 98.5% and the growth [20] was 93.2%.
With `COC(=O)c1ccc(NC(=O)c2ccc(-c3cccc([N+](=O)[O-])c3)o2)cc1` the growth [1] was 87.3%, the growth [2] was 73.9% and the growth [3] was 94.3%. The growth [4] was 107%, the growth [5] was 101% and the growth [6] was 94.6%. The growth [7] was 94.2%, the growth [8] was 108% and the growth [9] was 103%. The growth [10] was 108%, the growth [11] was 110% and the growth [12] was 105%. For the same molecule, the growth [13] was 90.3%, the growth [14] was 90.3% and the growth [15] was 92.7%. The growth [16] was 97.6%, the growth [17] was 94.9% and the growth [18] was 90.5%. For the same molecule, the growth [19] was 102% and the growth [20] was 101%.
With `CC1=C[C@H]2c3c(c(O)c(O)c4oc(-c5ccccc5)cc(=O)c34)[C@H](c3cc(O)c(O)c4oc(-c5ccccc5)cc(=O)c34)[C@H]2C(C)(C)C1` the growth [1] was -14.4% (active), the growth [2] was -3.14% (active) and the growth [3] was 6.91% (active). The growth [4] was -2.06% (active), the growth [5] was -31.8% (active) and the growth [6] was -10% (active). The growth [7] was -12.7% (active), the growth [8] was 2.87% (active) and the growth [9] was -22.8% (active). The growth [10] was 4.64% (active), the growth [11] was 9.89% (active) and the growth [12] was 2.82% (active). For the same molecule, the growth [13] was -12.8% (active), the growth [14] was 5.31% (active) and the growth [15] was -26.6% (active). The growth [16] was 5.26% (active), the growth [17] was -18.2% (active) and the growth [18] was -10.5% (active). For the same molecule, the growth [19] was 12.8% and the growth [20] was -28.1% (active).
`CN(C)S(=O)(=O)c1cccc(-c2nc3sc4c(c3c(=O)[nH]2)CCCC4)c1` gave a growth [1] of 44.1%, a growth [2] of 54% and a growth [3] of 27.2%. For the same molecule, the growth [4] was 42.7%, the growth [5] was 7.27% (active) and the growth [6] was 11.4%. The growth [7] was 54.7%, the growth [8] was 25.8% and the growth [9] was -37.1% (active). For the same molecule, the growth [10] was 64.6%, the growth [11] was 54.5% and the growth [12] was 37.9%. The growth [13] was 17.2%, the growth [14] was 34.8% and the growth [15] was 10.7%. It also gave a growth [16] of 64.9%, a growth [17] of 24.7% and a growth [18] of 23%. The growth [19] was 75% and the growth [20] was 48%.
Work on `O=c1cc(/C(=C2/C=CC=N2)c2ccc[nH]2)c2cc(Cl)ccc2o1` yielded a growth [1] of 62.3%, a growth [2] of 35% and a growth [3] of 55.8%. It also gave a growth [4] of 50.4%, a growth [5] of 24.3% and a growth [6] of 66.5%. It also gave a growth [7] of 56.1%, a growth [8] of 55.2% and a growth [9] of 22.4%. The growth [10] was 87.2%, the growth [11] was 47% and the growth [12] was 24.8%. The growth [13] was 66.6%, the growth [14] was 71% and the growth [15] was -29.1% (active). The growth [16] was 56.4%, the growth [17] was 13.9% and the growth [18] was 16.1%. The growth [19] was 38.3% and the growth [20] was 35.5%.
With `CNC(=O)c1cc(Oc2ccc(NC(=O)Nc3ccc(Cl)c(SC)c3)c(F)c2)ccn1` the growth [1] was 29.7%, the growth [2] was 40.4% and the growth [3] was 74.5%. For the same molecule, the growth [4] was 62.1%, the growth [5] was 58.2% and the growth [6] was 48.8%. For the same molecule, the growth [7] was 17.5%, the growth [8] was 39.9% and the growth [9] was 88.5%. The growth [10] was 24.4%, the growth [11] was 72.1% and the growth [12] was 18.1%. The growth [13] was 27.5%, the growth [14] was 50.1% and the growth [15] was 85.9%. It also gave a growth [16] of 50.6%, a growth [17] of 34% and a growth [18] of 47.3%. It also gave a growth [19] of 28.1% and a growth [20] of 29.7%.
`CN(C)S(=O)(=O)c1ccc(S(=O)(=O)Nc2cccc(Cl)c2N2CCCCC2)cc1` showed a growth [1] of 84.1%, a growth [2] of 82.9% and a growth [3] of 98.7%. For the same molecule, the growth [4] was 87.9%, the growth [5] was 93.6% and the growth [6] was 72.4%. The growth [7] was 68.7%, the growth [8] was 66.9% and the growth [9] was 87.9%. The growth [10] was 106%, the growth [11] was 89.1% and the growth [12] was 55.6%. For the same molecule, the growth [13] was 106%, the growth [14] was 66.6% and the growth [15] was 88%. The growth [16] was 89.5%, the growth [17] was 78.1% and the growth [18] was 94%. For the same molecule, the growth [19] was 74.1% and the growth [20] was -35.4% (active).
